Common to all, as to settings: mRNA level, 48 h; actives raise or lower the signal
Read-out in experiment [1]: Forkhead box O1 (FOXO1), FOXO1 (gene 2308)
Description: LTEA_HepaRG_FOXO1: Life Technologies and Expression Analysis (LTEA) Assay for Forkhead box O1 (FOXO1) using HepaRG (AID 2283456). The essentials:
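Using one lot of HepaRG hepatic cells kept in 0.5% DMSO, the team applied test chemicals in duplicate, half-log dilutions from 100 uM, for 48 h. Expression, normalised to ACTB/GAPDH/POLR2A, was compared with vehicle in either direction.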

Read-out in experiment [2]: growth arrest and DNA damage 45 (GADD45A), GADD45A (gene 1647)
Description: LTEA_HepaRG_GADD45A: Life Technologies and Expression Analysis (LTEA) Assay for growth arrest and DNA damage 45 (GADD45A) using HepaRG (AID 2283458). The essentials:
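Eight-point concentration-response in HepaRG cells: 48 h chemical exposure, 0.5% DMSO vehicle, top dose 100 uM. Normalized qRT-PCR mRNA readout with bidirectional fitting relative to DMSO.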

Read-out in experiment [3]: Forkhead box O3 (FOXO3), FOXO3 (gene 2309)
Description: LTEA_HepaRG_FOXO3: Life Technologies and Expression Analysis (LTEA) Assay for Forkhead box O3 (FOXO3) using HepaRG (AID 2283459). In a few lines: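 Gene-expression endpoint: FOXO3 transcript level by qRT-PCR in HepaRG cultures treated 48 h with chemicals up to 100 uM (half-log, 0.5% DMSO vehicle).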

Read-out in experiment [4]: ABC Transporter (ABCB1), ABCB1 (gene 5243)
Description: LTEA_HepaRG_ABCB1: Life Technologies and Expression Analysis (LTEA) Assay for ABC Transporter (ABCB1) using HepaRG (AID 2283460). The essentials:
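Human liver HepaRG line treated 48 h with up to 100 uM compound (eight half-log points, 0.5% DMSO); ABCB1 mRNA change fitted bidirectionally against DMSO controls.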

Read-out in experiment [5]: growth arrest and DNA damage 45 (GADD45B), GADD45B (gene 4616)
Description: LTEA_HepaRG_GADD45B: Life Technologies and Expression Analysis (LTEA) Assay for growth arrest and DNA damage 45 (GADD45B) using HepaRG (AID 2283461). The essentials: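 Differentiated HepaRG cells, plated 48 h then switched to serum-free induction medium, were exposed 48 h in duplicate to eight half-log concentrations from 100 uM in 0.5% DMSO; mRNA quantified by qRT-PCR, normalized to ACTB/GAPDH/POLR2A, bidirectional fit versus DMSO.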

Read-out in experiment [6]: ABC Transporter (ABCC3), ABCC3 (gene 8714)
Description: LTEA_HepaRG_ABCC3: Life Technologies and Expression Analysis (LTEA) Assay for ABC Transporter (ABCC3) using HepaRG (AID 2283462). In a few lines:
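HepaRG cells in serum-free induction medium were exposed for 48 h in duplicate to 8-point half-log concentrations topping at 100 uM in 0.5% DMSO. ABCC3 mRNA was measured by qRT-PCR normalized to ACTB, GAPDH and POLR2A, with bidirectional fitting versus DMSO.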

Read-out in experiment [7]: ABC Transporter (ABCB11), ABCB11 (gene 8647)
Description: LTEA_HepaRG_ABCB11: Life Technologies and Expression Analysis (LTEA) Assay for ABC Transporter (ABCB11) using HepaRG (AID 2283463). In a few lines: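 Using HepaRG cultures held in 0.5% DMSO, chemicals were tested at half-log dilutions from 100 uM for 48 h. Induction or suppression of ABCB11 mRNA, normalized to ACTB, GAPDH and POLR2A, was fitted bidirectionally against vehicle.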

Read-out in experiment [8]: ABC Transporter (ABCC2), ABCC2 (gene 1244)
Description: LTEA_HepaRG_ABCC2: Life Technologies and Expression Analysis (LTEA) Assay for ABC Transporter (ABCC2) using HepaRG (AID 2283464). The essentials: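 HepaRG cells were plated 48 h, switched to serum-free induction medium, then exposed in duplicate for 48 h to 8 concentrations (top 100 uM, half-log steps, 0.5% DMSO). ABCC2 mRNA was measured by qRT-PCR normalized to ACTB/GAPDH/POLR2A; bidirectional fitting versus DMSO.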

Read-out in experiment [9]: Broad substrate specificity ATP-binding cassette transporter ABCG2 (Homo sapiens) (UniProt Q9UNQ0)
Description: LTEA_HepaRG_ABCG2: Life Technologies and Expression Analysis (LTEA) Assay for ABC Transporter (ABCG2) using HepaRG (AID 2283465). The essentials:
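Gene expression of ABCG2 in HepaRG liver cells is quantified by qRT-PCR following 48 h exposure across an eight-point series topping at 100 uM. Values come from bidirectional fitting relative to DMSO vehicle.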

Read-out in experiment [10]: ATP-citrate lyase (ACLY), ACLY (gene 47)
Description: LTEA_HepaRG_ACLY: Life Technologies and Expression Analysis (LTEA) Assay for ATP-citrate lyase (ACLY) using HepaRG (AID 2283466). The essentials:
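ACLY expression changes in human HepaRG liver cells are quantified by qRT-PCR after 48 h exposure to test chemicals (maximum 100 uM, half-log steps). Values are fitted in both directions relative to 0.5% DMSO vehicle.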

Read-out in experiment [11]: Peroxisomal acyl-coenzyme A oxidase 1 (ACOX1) gene, ACOX1 (gene 51)
Description: LTEA_HepaRG_ACOX1: Life Technologies and Expression Analysis (LTEA) Assay for Peroxisomal acyl-coenzyme A oxidase 1 (ACOX1) gene using HepaRG (AID 2283467). In a few lines: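 Human HepaRG hepatic cultures, 48 h treatment with test chemicals up to 100 uM. ACOX1 expression read by qRT-PCR relative to 0.5% DMSO vehicle.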

Read-out in experiment [12]: Alkaline Phosphatase, Placental (ALPP) gene, ALPP (gene 250)
Description: LTEA_HepaRG_ALPP: Life Technologies and Expression Analysis (LTEA) Assay for Alkaline Phosphatase, Placental (ALPP) gene using HepaRG (AID 2283468). The essentials: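 Differentiated human HepaRG cells were plated and cultured 48 h, then exposed in duplicate for 48 h in serum-free induction medium to eight half-log concentrations from 100 uM in 0.5% DMSO. ALPP mRNA was measured by TaqMan qRT-PCR, normalized to ACTB, GAPDH, POLR2A.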

Read-out in experiment [13]: Bcl-2 (BAD) gene, BAD (gene 572)
Description: LTEA_HepaRG_BAD: Life Technologies and Expression Analysis (LTEA) Assay for Bcl-2 (BAD) gene using HepaRG (AID 2283469). In a few lines: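 Activity values reflect up- or down-regulation of BAD mRNA in human HepaRG hepatic cells treated 48 h in serum-free medium, with eight-point half-log dosing capped at 100 uM and 0.5% DMSO vehicle.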

Read-out in experiment [14]: Bcl-2 (BAX) gene, BAX (gene 581)
Description: LTEA_HepaRG_BAX: Life Technologies and Expression Analysis (LTEA) Assay for Bcl-2 (BAX) gene using HepaRG (AID 2283470). The essentials:
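Human HepaRG cells treated in duplicate for 48 h across eight concentrations (max 100 uM, 0.5% DMSO); BAX expression measured by qRT-PCR.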

Read-out in experiment [15]: adenosine kinase (ADK) gene, ADK (gene 132)
Description: LTEA_HepaRG_ADK: Life Technologies and Expression Analysis (LTEA) Assay for adenosine kinase (ADK) gene using HepaRG (AID 2283471). In a few lines: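 HepaRG (human liver), 48 h chemical exposure, 8-pt half-log series, top 100 uM, 0.5% DMSO vehicle. Readout: ADK mRNA by qRT-PCR vs housekeeping genes; bidirectional curve fit relative to DMSO baseline.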

Read-out in experiment [16]: Alpha-fetoprotein (AFP) gene, AFP (gene 174)
Description: LTEA_HepaRG_AFP: Life Technologies and Expression Analysis (LTEA) Assay for Alpha-fetoprotein (AFP) gene using HepaRG (AID 2283472). The essentials:
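Measures AFP mRNA change in HepaRG after 48 h chemical exposure (8 half-log concentrations, highest 100 uM, 0.5% DMSO). Fold change relative to DMSO, fitted in both directions.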

Read-out in experiment [17]: BCL2L11 (gene 10018)
Description: LTEA_HepaRG_BCL2L11: Life Technologies and Expression Analysis (LTEA) Assay for Bcl-2 (BCL2L11) gene using HepaRG (AID 2283473). The essentials: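 Differentiated human HepaRG cells in serum-free induction medium were exposed in duplicate for 48 h to eight concentrations (top 100 uM, half-log steps, 0.5% DMSO). BCL2L11 mRNA was quantified by TaqMan qRT-PCR, normalized to ACTB/GAPDH/POLR2A, bidirectional fit versus DMSO.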

Read-out in experiment [18]: Apoptosis regulator Bcl-2 (Homo sapiens) (UniProt P10415)
Description: LTEA_HepaRG_BCL2: Life Technologies and Expression Analysis (LTEA) Assay for Bcl-2 gene using HepaRG (AID 2283475). In a few lines: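 Each chemical was tested in duplicate on HepaRG cultures held in serum-free induction medium for 48 h, highest concentration 100 uM with half-log dilutions. Transcript levels came from multiplexed qRT-PCR, normalised to housekeeping genes; activity was scored in either direction relative to DMSO.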

Read-out in experiment [19]: Bcl-2 (BID) gene, BID (gene 637)
Description: LTEA_HepaRG_BID: Life Technologies and Expression Analysis (LTEA) Assay for Bcl-2 (BID) gene using HepaRG (AID 2283476). In a few lines:
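Assay used HepaRG hepatic cells treated 48 h in serum-free medium with half-log dilutions from 100 uM. Endpoint: BID mRNA, qRT-PCR, normalized to ACTB/GAPDH/POLR2A.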

The text below walks through data of PubChem BioAssay (EPA / NIEHS).

Molecules are shown by their SMILES. The source made the active and inactive calls. The calls were made as follows: active = hit-call score of the fitted dose curve at least 0.9, where 1 is the maximum; inactive = score below 0.9.

Chain of Broad substrate specificity ATP-binding cassette transporter ABCG2 (Homo sapiens) (Q9UNQ0 whole entry, looked up): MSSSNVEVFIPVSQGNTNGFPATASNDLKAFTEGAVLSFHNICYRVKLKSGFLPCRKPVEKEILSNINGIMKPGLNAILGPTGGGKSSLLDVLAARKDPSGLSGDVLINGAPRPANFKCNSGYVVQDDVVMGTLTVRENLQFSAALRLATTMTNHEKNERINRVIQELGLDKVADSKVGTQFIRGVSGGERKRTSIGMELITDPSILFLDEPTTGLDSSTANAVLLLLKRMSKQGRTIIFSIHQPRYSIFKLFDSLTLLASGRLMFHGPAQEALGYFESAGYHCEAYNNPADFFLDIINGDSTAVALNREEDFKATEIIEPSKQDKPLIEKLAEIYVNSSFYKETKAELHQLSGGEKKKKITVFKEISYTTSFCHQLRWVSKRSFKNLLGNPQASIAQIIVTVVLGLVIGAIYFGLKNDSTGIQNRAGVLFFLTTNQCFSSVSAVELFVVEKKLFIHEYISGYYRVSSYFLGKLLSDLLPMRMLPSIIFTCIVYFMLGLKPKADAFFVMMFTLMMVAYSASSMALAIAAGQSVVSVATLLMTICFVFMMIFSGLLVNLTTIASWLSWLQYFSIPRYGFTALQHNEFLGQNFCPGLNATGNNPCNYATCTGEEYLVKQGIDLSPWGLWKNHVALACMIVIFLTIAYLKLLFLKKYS
Chain of Apoptosis regulator Bcl-2 (Homo sapiens) (P10415 whole entry, looked up): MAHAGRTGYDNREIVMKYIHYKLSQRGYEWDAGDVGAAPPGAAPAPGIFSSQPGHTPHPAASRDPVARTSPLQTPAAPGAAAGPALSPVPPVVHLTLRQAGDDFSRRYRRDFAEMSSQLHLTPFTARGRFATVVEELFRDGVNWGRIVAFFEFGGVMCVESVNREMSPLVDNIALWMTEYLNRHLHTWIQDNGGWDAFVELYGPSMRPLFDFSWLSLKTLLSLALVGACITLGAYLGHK

As to `CC(C)(OO)c1ccccc1`, the compound was classed as inactive in [1], in experiment [2], in experiment [3], in [4], in [5] and in experiment [6]. The result in [7], in experiment [8], in experiment [9], in experiment [10], in [11] and in [12] was inactive. For the same compound, the compound was classed as inactive in [13], in [14], in [15], in [16], in experiment [17] and in experiment [18]. Also, the compound was called inactive in experiment [19].

In the case of `O=C1C2(Cl)C3(Cl)C4(Cl)C(Cl)(Cl)C5(Cl)C3(Cl)C1(Cl)C5(Cl)C24Cl` (stereo unspecified), the half-maximal activity concentration (AC50) – broadly, the concentration giving half of the maximal activity seen – in experiment [1] is 93.5 µM (active); in experiment [3] it was 93.2 µM (active); in experiment [4], 91.8 µM (active); in experiment [5], 93 µM (active); in experiment [6] it was 92.7 µM (active); in experiment [8], 93.6 µM (active). For the same compound, the AC50 in experiment [9] is 15.8 µM (active); in experiment [10] it was 93.1 µM (active); in [11], 0.0893 µM (active); in [12], 26.7 µM (active); in experiment [14], 87.5 µM (active); in [16], 24.1 µM (active). In experiment [18], the AC50 was 11.1 µM (active). The outcome in [2], in [7], in experiment [13], in experiment [15], in experiment [17] and in [19] was inactive.

Regarding `O=[N+]([O-])c1ccc(O)c([N+](=O)[O-])c1`, the compound was called inactive in [1], in experiment [12], in experiment [13] and in experiment [14]. The AC50 is 11.5 µM (active) in experiment [2]; 28.8 µM (active) in experiment [3]; 13.6 µM (active) in experiment [4]; 50 µM (active) in experiment [5]; 12.4 µM (active) in [6]; 12.4 µM (active) in experiment [7]. In addition, the half-maximal activity concentration (AC50) is 13.3 µM (active) in experiment [8]; 12.4 µM (active) in experiment [9]; 4.2 µM (active) in [10]; 13.3 µM (active) in experiment [11]; 13.3 µM (active) in experiment [15]; 24.2 µM (active) in experiment [16]. Besides, the AC50 in experiment [17] was 13.1 µM (active); in experiment [18], 12.1 µM (active); in [19], 12.9 µM (active).

Regarding `O=C(O)C(Cl)(Cl)Cl`, the result in experiment [1], in [2], in [3], in experiment [4], in experiment [5] and in experiment [6] was inactive. For the same compound, the call in experiment [7], in [8], in [9], in experiment [10], in experiment [11] and in [12] was inactive. The compound was classed as inactive in [13], in [14], in experiment [15], in experiment [16], in [17] and in experiment [18]. For the same compound, the result in [19] was inactive.
